Records with an inconclusive call do not appear. The source made the active and inactive calls. Calls come from the whole dose curve; as a rule, active = well fitted inhibition curve with a large enough effect; inconclusive = small, poorly fitted or top-dose-only effect; inactive = no such curve, though single readings can be large or run the other way.
Test: qHTS to identify inhibitors of the type 1 interferon - major histocompatibility complex class I in skeletal muscle: Secondary screen by immunofluorescence; note: nearly all actives have a fitted effect of over 70% in size
Conditions: C25cl48 myoblasts, IFN-b induced HLA-ABC immunofluorescence, 24 h; series mostly up to 49.8 µM
Source text: Assay Submitter (PI): Travis B. Kinder Ph.D. & James Inglese Ph.D. Assay Development and Screening Technology Laboratory (ADST) National Center for Advancing Translational Sciences (NCATS), Rockville, MD National Institute of Health (NIH), Bethesda, Maryland Idiopathic inflammatory myopathies, collectively referred to as myositis, are a group of rare autoimmune diseases characterized by skeletal muscle inflammation, weakness, and usually accompanied by systemic pathologies of the skin, lungs, or vasculature. Current immunosuppressive therapies and glucocorticoids are often not curative and are accompanied by harsh side effects, especially in children with juvenile myositis. We initiated a drug repurposing and development program to identify more targeted, less toxic therapeutics to treat myositis. Although its cause is not known, muscle from a subset of patients have an abundance of the inflammatory type 1 interferon (IFN) and a down-stream product major histocompatibility complex class I (MHC class I), which are both thought to contribute to damage and weakness. We conducted quantitative high throughput screening (qHTS) on 6,576 compounds (4,679 unique) through a series of cell-based assays to identify those that inhibit the IFN-stimulated expression of MHC class I in muscle precursor cells (myoblasts). The compound identification and evaluation strategy utilized a primary screen with reporter-tagged MHC class I in genome-engineered myoblasts, ATP content counter screen for viability, HLA-ABC immunofluorescence secondary screen, and HLA-B RT-qPCR tertiary screen. To verify activity of compounds identified by qHTS in HLA-B HiBit reporter cells, compounds were assayed by high throughput HLA-ABC immunofluorescence. Briefly, 216 compounds identified from primary and counter screening as inhibitory with minimal cytotoxicity were dispensed into black/clear bottom […] using acoustic dispensing in an 11-point, 1:3 titration with a high final concentration of 50 uM. Normal immortalized human myoblasts C25cl48 were added to the plates with 4.0 ng/ml human IFN-beta for 24 hours, fixed, stained by immunofluorescence for HLA-ABC protein, nuclei, and cell body, and analyzed by laser scanning cytometry as described by Auld et al., 2006. References: Auld DS, Johnson RL, Zhang Y, Veith H, Jadhav A, Yasgar A, Simeonov A, Zheng W, Martinez ED, Westwick JK, Austin CP, Inglese J. 2006. Fluorescent protein-based cellular assays analyzed by laser-scanning microplate cytometry in 1536-well plate format. Methods Enzymol 414:566-89. doi:10.1016/S0076-6879(06)14029-X
PROTOCOL TABLE (as described by Inglese et al., 2007) SEQUENCE No. (e.g., 1, 2, 3, etc.); […] (e.g., Cells, Incubation, Reagent, etc.); VALUE; DESCRIPTION 0; Compounds; 25 nl; Follow-up compounds dispensed at 25 nl/well with Labcyte Echo 655 acoustic dispenser in triplicate Aurora ChemLib 1536K black/clear bottom, low base, TC 1536-well plates (00019324). Also dispensed 25 nl/well DMSO control, ruxolitinib IFN-b inhibitor control titration, and digitonin cytotoxic control 1a; Cells; 5 uL; Multidrop Combi (Thermo Scientific) to seed 125 cells/well into eight plates in 5 ul/well of iHSKM growth medium (GM) without dexamethasone into columns 1+2. Add metal lids with gas-exchange holes 1b; Cells; 5 uL; Multidrop Combi (Thermo Scientific) to seed 125 cells/well into eight plates in 5 ul/well of iHSKM GM without dexamethasone + 4 ng/ml IFN-b into columns 3 - 48. […]
Potency is the fitted concentration of half-maximal effect.

Q: With `CCCOc1ccc2nc(NC(=O)OC)[nH]c2c1` as the compound, how does the Potency read?
A: The Potency was “inactive”.

Q: For `C[C@H](NC(=O)/C(C#N)=C/c1cccc(Br)n1)c1ccccc1`, which Potency is on record?
A: Its Potency is 20500 nM (active).

Q: With `CN1CCN(Cc2ccc(NC(=O)Nc3ccc(Oc4cc(NC(=O)C5CC5)ncn4)cc3)cc2C(F)(F)F)CC1` as the compound, how does the Potency read?
A: Its Potency is 64.7 nM (active).

Q: For `COc1cccc2c1C(=O)c1c(O)c3c(c(O)c1C2=O)C[C@@](O)(C(C)=O)C[C@@H]3O[C@H]1C[C@H](N)[C@H](O)[C@H](C)O1`, which Potency is on record?
A: The Potency was 458 nM (active).

Q: With `O=C(CCCCCCC(=O)Nc1ccccc1)NO` as the compound, how does the Potency read?
A: Its Potency is 914 nM (active).

Q: For `CC[C@@]1(O)C(=O)OCc2c1cc1n(c2=O)Cc2cc3c(CN(C)C)c(O)ccc3nc2-1`, which Potency is on record?
A: Its Potency is 7260 nM (active).

Q: With `Cc1cc(Nc2nc(N[C@@H](C)c3ncc(F)cn3)ncc2Cl)n[nH]1` as the compound, how does the Potency read?
A: The Potency was 647 nM (active).

Q: With `COc1cccc2c1C(=O)c1c(O)c3c(c(O)c1C2=O)C[C@@](O)(C(=O)CO)C[C@@H]3O[C@H]1C[C@H](N)[C@H](OC2CCCCO2)[C@H](C)O1` (stereo not given in full) as the compound, how does the Potency read?
A: Its Potency is 5140 nM (active).

Q: With `CCCCC(=O)OCC(=O)[C@H]1[C@H](C)C[C@H]2[C@@H]3C[C@H](F)C4=CC(=O)C=C[C@]4(C)[C@@]3(F)[C@@H](O)C[C@@]21C` as the compound, how does the Potency read?
A: Its Potency is “inactive”.

Q: Which Potency does the source give for `O=[N+]([O-])c1ccc2c(c1)S(=O)(=O)C=C2` here?
A: The Potency was 1820 nM (active).

Q: For `CC(C)(C)c1ccc(S(=O)(=O)/C=C/C#N)cc1`, which Potency is on record?
A: Its Potency is 2290 nM (active).

Q: With `Cc1cc(O)c(-c2ccc([C@@H](C)CN(C)C)cc2)c2c1[nH]c(=O)c1sccc12` as the compound, how does the Potency read?
A: Its Potency is 81.4 nM (active).

Q: Which Potency does the source give for `CNC(=O)c1cc(Oc2ccc(NC(=O)Nc3cc(C(C)(C)C)nn3-c3ccc4ncccc4c3)c(F)c2)ccn1` here?
A: The Potency was 1820 nM (active).

Q: Which Potency does the source give for `Cc1ccc(-c2ncn(-c3ccc(Nc4nccc(-c5cccc(N6CCOCC6)c5)n4)cc3)n2)cn1` here?
A: Its Potency is 1820 nM (active).

Q: For `CC(=O)Nc1ccc([C@H](C)C(=O)Nc2ncc(C(C)C)s2)cc1`, which Potency is on record?
A: Its Potency is 1620 nM (active).

Q: Which Potency does the source give for `C=CC(=O)N1CCc2ccc(-n3c(=O)ccc4cnc5ccc(-c6cnn(C)c6)cc5c43)cc21` here?
A: The Potency was 2890 nM (active).

Q: Which Potency does the source give for `CC[C@@]1(O)C(=O)OCc2c1cc1n(c2=O)Cc2c-1nc1cc(F)c(C)c3c1c2[C@@H](N)CC3` here?
A: Its Potency is 1290 nM (active).

Q: Which Potency does the source give for `O=C1Nc2nc(-c3c(O)cccc3OCC3CC3)cc([C@@H]3CCCNC3)c2CO1` here?
A: Its Potency is 4580 nM (active).

Q: Which Potency does the source give for `COc1cccc2c1C(=O)c1c(O)c3c(c(O)c1C2=O)C[C@@](O)(C(=O)CO)C[C@@H]3O[C@H]1C[C@H](N)[C@H](O)[C@H](C)O1` here?
A: The Potency was 230 nM (active).

Q: Which Potency does the source give for `COC(=O)N[C@@H](C)CNc1nccc(-c2cn(C(C)C)nc2-c2cc(Cl)cc(NS(C)(=O)=O)c2F)n1` here?
A: The Potency was “inactive”.

Q: Which Potency does the source give for `CC(C)[C@H](C(=O)Nc1ccc(C(=O)NO)cc1)c1ccccc1` here?
A: The Potency was 458 nM (active).

Q: With `CC(C)c1nn(-c2c(Cl)cccc2Cl)c2nc(Cc3ccc(OCCO)cc3)[nH]c(=O)c12` as the compound, how does the Potency read?
A: The Potency was 22.9 nM (active).

Q: For `CN(Cc1ccc(/C=C/C(=O)NO)cc1)CC12CC3CC(CC(C3)C1)C2`, which Potency is on record?
A: Its Potency is 72.6 nM (active).

Q: With `CN1CC[C@H](c2c(O)cc(O)c3c(=O)cc(-c4ccccc4Cl)oc23)[C@H](O)C1` as the compound, how does the Potency read?
A: Its Potency is 102 nM (active).

Q: For `O=C1Nc2ccccc2C1(c1ccc(O)cc1)c1ccc(O)cc1`, which Potency is on record?
A: The Potency was “inactive”.

Q: For `N#CC[C@H](C1CCCC1)n1cc(-c2ncnc3[nH]ccc23)cn1`, which Potency is on record?
A: Its Potency is 458 nM (active).

Q: With `CC[C@H]1CN2CCc3cc(OC)c(OC)cc3[C@@H]2C[C@@H]1C[C@H]1NCCc2cc(OC)c(OC)cc21` as the compound, how does the Potency read?
A: Its Potency is 129 nM (active).

Q: For `OC1CCC(Oc2cccc3cnc(Nc4ccc5nc[nH]c5c4)nc23)CC1` (stereo not given), which Potency is on record?
A: Its Potency is 1020 nM (active).

Q: For `N#CCC1(n2cc(-c3ncnc4[nH]ccc34)cn2)CN(C2CCN(C(=O)c3ccnc(C(F)(F)F)c3F)CC2)C1`, which Potency is on record?
A: The Potency was 1290 nM (active).

Q: Which Potency does the source give for `O=C(/C=C/c1ccc(CN(CCO)CCc2c[nH]c3ccccc23)cc1)NO` here?
A: The Potency was 36.4 nM (active).

Q: With `CC(C)c1c2cc(-c3ccnc(NC4CCC(NC5CCOCC5)CC4)n3)ccc2nn1C` (stereo not given) as the compound, how does the Potency read?
A: Its Potency is 145 nM (active).

Q: With `N#CCNC(=O)c1ccc(-c2ccnc(Nc3ccc(N4CCOCC4)cc3)n2)cc1` as the compound, how does the Potency read?
A: The Potency was 1620 nM (active).

Q: Which Potency does the source give for `CO[C@H]1/C=C\C=C(\C)C(=O)NC2=CC(=O)C(NCCN(C)C)=C(C[C@@H](C)C[C@H](OC)[C@H](O)[C@@H](C)/C=C(/C)[C@@H]1OC(N)=O)C2=O` here?
A: The Potency was “inactive”.

Q: For `C[C@]12C=CC(=O)C=C1CC[C@H]1[C@@H]3C[C@@H](O)[C@](O)(C(=O)CO)[C@@]3(C)C[C@H](O)[C@@]12F`, which Potency is on record?
A: The Potency was “inactive”.

Q: With `COc1ccc(-c2nc(N3CCOCC3)c3sc(CN(C)c4ncc(C(=O)NO)cn4)cc3n2)cn1` as the compound, how does the Potency read?
A: The Potency was 5.8 nM (active).

Q: Which Potency does the source give for `COc1ccc(CNc2nc(N(CCO)CCO)nc3c2ncn3C(C)C)cc1` here?
A: Its Potency is 8140 nM (active).

Q: For `CC(C)C[C@H](NC(=O)[C@H](Cc1ccccc1)NC(=O)c1cnccn1)B(O)O`, which Potency is on record?
A: Its Potency is 25.7 nM (active).

Q: For `CC(=O)c1cnc2ccc(-c3cc(Cl)c(O)c(Cl)c3)nc2c1NC1CCC(CN(C)C)CC1` (stereo not given), which Potency is on record?
A: The Potency was 45.8 nM (active).

Q: Which Potency does the source give for `CC[C@@]1(O)C(=O)OCc2c1cc1n(c2=O)Cc2cc3cc(O)ccc3nc2-1` here?
A: The Potency was 1620 nM (active).

Q: With `C=CC(=O)N1CC/C(=C\c2ccc(F)c([N+](=O)[O-])c2)C(=O)/C(=C/c2ccc(F)c([N+](=O)[O-])c2)C1` as the compound, how does the Potency read?
A: The Potency was 182 nM (active).
